Activity calls are given as the source filed them. How the source made its calls: active means hit-call score of the fitted dose curve at least 0.9, where 1 is the maximum; inactive means score below 0.9.

For 4 compounds, outcome and AC50 results are on record in PubChem BioAssay (EPA / NIEHS).

Read-out in assay [1]: Thrombomodulin, THBD (gene 7056)
Nature of the assay: BSK_CASM3C_Thrombomodulin: BioMAP Diversity Plus: CASM3C Assay for Thrombomodulin Biomarker Activity (AID 2283051).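 Further: thrombomodulin protein level measured by ELISA 24 h after dosing.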 As to conditions: primary human coronary artery smooth muscle cells; actives raise or lower the signal.

Read-out in assay [2]: Tissue Factor, F3 (gene 2152)
Nature of the assay: BSK_CASM3C_TissueFactor: BioMAP Diversity Plus: CASM3C Assay for Tissue Factor Biomarker Activity (AID 2283052).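 Further: cell surface tissue factor protein level read by ELISA.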 As to conditions: primary human coronary artery smooth muscle cells; actives raise or lower the signal.

Read-out in assay [3]: Interferon-gamma inducible Protein 10 (IP10), CXCL10 (gene 3627)
Nature of the assay: BSK_hDFCGF_IP10: BioMAP Diversity Plus: hDFCGF Assay for Interferon-gamma inducible Protein 10 (IP10) Biomarker Activity (AID 2283053). Conditions: primary human foreskin fibroblasts; actives raise or lower the signal. The essentials:
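Chemical-treated human skin fibroblasts (primary) were sampled at 24 h for IP-10 by ELISA. Both increases and decreases relative to DMSO were scored.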

Read-out in assay [4]: Urokinase-type plasminogen activator receptor (uPAR), PLAUR (gene 5329)
Nature of the assay: BSK_CASM3C_uPAR: BioMAP Diversity Plus: CASM3C Assay for Urokinase-type plasminogen activator receptor (uPAR) Biomarker Activity (AID 2283054).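 Further: cell-surface uPAR protein level quantified by ELISA.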 Conditions: primary human coronary artery smooth muscle cells; actives raise or lower the signal.

Read-out in assay [5]: Vascular cell adhesion molecule 1 (VCAM1), VCAM1 (gene 7412)
As to the kind of experiment: BSK_CASM3C_VCAM1: BioMAP Diversity Plus: CASM3C Assay for Vascular cell adhesion molecule 1 (VCAM1) Biomarker Activity (AID 2283055).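 Further: VCAM-1 protein level quantified by ELISA on the cells.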 As to conditions: primary human coronary artery smooth muscle cells; actives raise or lower the signal.

Read-out in assay [6]: Collagen III, COL3A1 (gene 1281)
As to the kind of experiment: BSK_hDFCGF_CollagenIII: BioMAP Diversity Plus: hDFCGF Assay for Collagen III Biomarker Activity (AID 2283056). Conditions: primary human foreskin fibroblasts; actives raise or lower the signal. The essentials:
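Cells: human foreskin fibroblasts, primary. Dosing followed by 24 h incubation, then ELISA for collagen III. Both increases and decreases scored relative to DMSO.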

Read-out in assay [7]: Epidermal growth factor receptor (EGFR), EGFR (gene 1956)
Nature of the assay: BSK_hDFCGF_EGFR: BioMAP Diversity Plus: hDFCGF Assay for Epidermal growth factor receptor (EGFR) Biomarker Activity (AID 2283057). As to conditions: primary human foreskin fibroblasts; actives raise or lower the signal. The essentials: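 Cell-based multiplexed assay in primary human foreskin fibroblasts. EGFR is read by ELISA 24 h after treatment and compared with DMSO controls.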

Read-out in assay [8]: Interleukin-8 (IL8), CXCL8 (gene 3576)
Nature of the assay: BSK_hDFCGF_IL8: BioMAP Diversity Plus: hDFCGF Assay for Interleukin-8 (IL8) Biomarker Activity (AID 2283058). Conditions: primary human foreskin fibroblasts; actives raise or lower the signal. The essentials:
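IL-8 levels from compound-treated primary human fibroblasts were read by ELISA at 24 h, with DMSO serving as baseline for bidirectional fitting.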

Assay [9] in a line: BSK_hDFCGF_Proliferation: Cell Proliferation Assessment in the BioMAP Diversity Plus: hDFCGF Assay (AID 2283059).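 Further: curves fitted for both rise and fall of signal versus DMSO baseline.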 Conditions: primary human foreskin fibroblasts. The essentials: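 Sub-confluent human foreskin fibroblast cultures receive test chemical […]. Relative cell number is quantified by sulforhodamine B staining (0.1%, after 10% TCA fixation) at 560 nm, with bidirectional fitting referenced to DMSO.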

Read-out in assay [10]: Macrophage colony-stimulating factor (MCSF), CSF1 (gene 1435)
As to the kind of experiment: BSK_hDFCGF_MCSF: BioMAP Diversity Plus: hDFCGF Assay for Macrophage colony-stimulating factor (MCSF) Biomarker Activity (AID 2283060). As to conditions: primary human foreskin fibroblasts; actives raise or lower the signal. The essentials:
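M-CSF levels, determined by ELISA, are taken at 24 h after dosing human skin fibroblasts. Responses in either direction are fitted with DMSO serving as the baseline.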

A short description of assay [11]: BSK_hDFCGF_SRB: Viability Assessment in the BioMAP Diversity Plus: hDFCGF Assay (AID 2283061).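 Further: cells exposed to compound for 24 h before the read.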 Conditions: primary human foreskin fibroblasts. The essentials:
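Cells were dosed with test chemical, cultured 24 h, fixed with 10% TCA, then stained with 0.1% SRB and read at 560 nm. The fibroblasts were human foreskin primary cells, and DMSO served as baseline.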

Read-out in assay [12]: TIMP metallopeptidase inhibitor 1 (TIMP1), TIMP1 (gene 7076)
As to the kind of experiment: BSK_hDFCGF_TIMP1: BioMAP Diversity Plus: hDFCGF Assay for TIMP metallopeptidase inhibitor 1 (TIMP1) Biomarker Activity (AID 2283062). Conditions: primary human foreskin fibroblasts; actives raise or lower the signal. The essentials:
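Fibroblasts from human foreskin are treated with test chemical and harvested at 24 h. TIMP-1 is quantified by ELISA, and gain or loss of signal is scored against DMSO.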

Read-out in assay [13]: Monokine induced gamma interferon (MIG), CXCL9 (gene 4283)
Nature of the assay: BSK_hDFCGF_MIG: BioMAP Diversity Plus: hDFCGF Assay for Monokine induced gamma interferon (MIG) Biomarker Activity (AID 2283063). As to conditions: primary human foreskin fibroblasts; actives raise or lower the signal. The essentials:
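MIG signal, determined by ELISA, reflects 24 h chemical exposure of human skin primary fibroblasts. DMSO serves as negative control and baseline.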

Read-out in assay [14]: Matrix Metallopeptidase 1 (MMP1), MMP1 (gene 4312)
As to the kind of experiment: BSK_hDFCGF_MMP1: BioMAP Diversity Plus: hDFCGF Assay for Matrix Metallopeptidase 1 (MMP1) Biomarker Activity (AID 2283064). Conditions: primary human foreskin fibroblasts; actives raise or lower the signal. The essentials: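 ELISA read-out of MMP1 from human foreskin fibroblasts (primary skin cells), 24 h post-dose. Gain or loss of signal was fitted bidirectionally versus DMSO negative control; cytotoxicity was checked by SRB in parallel cultures.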

Read-out in assay [15]: Vascular cell adhesion molecule 1 (VCAM1), VCAM1 (gene 7412)
As to the kind of experiment: BSK_hDFCGF_VCAM1: BioMAP Diversity Plus: hDFCGF Assay for Vascular cell adhesion molecule 1 (VCAM1) Biomarker Activity (AID 2283065).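 On AC50: VCAM-1 protein level quantified by ELISA after 24 h chemical exposure.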 As to conditions: primary human foreskin fibroblasts; actives raise or lower the signal. The essentials:
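Cells are dosed, cultured for 24 h, then VCAM-1 is quantified by ELISA; signal increases and decreases are both fitted relative to DMSO.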

Read-out in assay [16]: Plasminogen activator inhibitor-1 (PAI1), SERPINE1 (gene 5054)
As to the kind of experiment: BSK_hDFCGF_PAI1: BioMAP Diversity Plus: hDFCGF Assay for Plasminogen activator inhibitor-1 (PAI1) Biomarker Activity (AID 2283066). As to conditions: primary human foreskin fibroblasts; actives raise or lower the signal. The essentials:
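Human skin fibroblast cultures receive chemical for 24 h before PAI-1 is measured by ELISA; signal changes are fitted bidirectionally against DMSO-treated wells.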

Read-out in assay [17]: Intercellular Adhesion Molecule 1 (ICAM1), ICAM1 (gene 3383)
As to the kind of experiment: BSK_KF3CT_ICAM1: BioMAP Diversity Plus: KF3CT Assay for Intercellular Adhesion Molecule 1 (ICAM1) Biomarker Activity (AID 2283067). Conditions: primary human keratinocytes with fibroblasts; actives raise or lower the signal. The essentials:
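Dose the keratinocyte/fibroblast co-culture, wait 24 h, measure ICAM-1 by ELISA, then fit increases or decreases against DMSO. Cytotoxicity is checked in parallel cultures by SRB total-protein staining.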

Read-out in assay [18]: Interferon-gamma inducible Protein 10 (IP10), CXCL10 (gene 3627)
As to the kind of experiment: BSK_KF3CT_IP10: BioMAP Diversity Plus: KF3CT Assay for Interferon-gamma inducible Protein 10 (IP10) Biomarker Activity (AID 2283068). As to conditions: primary human keratinocytes with fibroblasts; actives raise or lower the signal. The essentials:
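ELISA read-out of IP-10 after 24 h chemical dosing of human skin primary co-culture (keratinocytes, foreskin fibroblasts). Gain or loss of signal relative to DMSO, bidirectional curve fit.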

Assay [19] can be described thus: BSK_KF3CT_SRB: Viability Assessment in the BioMAP Diversity Plus: KF3CT Assay (AID 2283069).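 Further: total protein by sulforhodamine B staining as a cytotoxicity measure; fitted for both signal gain and loss against DMSO baseline.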 As to conditions: primary human keratinocytes with fibroblasts. The essentials: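 SRB read-out at 560 nm (0.1% stain, TCA-fixed cells) gauges overt cytotoxicity in a human skin keratinocyte–fibroblast co-culture 24 h post-dosing. Signal change was fitted bidirectionally relative to DMSO control.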

Read-out in assay [20]: Interleukin-1 alpha (IL1a), IL1A (gene 3552)
Nature of the assay: BSK_KF3CT_IL1a: BioMAP Diversity Plus: KF3CT Assay for Interleukin-1 alpha (IL1a) Biomarker Activity (AID 2283070). As to conditions: primary human keratinocytes with fibroblasts; actives raise or lower the signal. The essentials: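 Primary skin co-culture (keratinocytes, foreskin fibroblasts), 24 h exposure; ELISA for IL-1a; bidirectional curve fit vs DMSO.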

What is called AC50 is the concentration giving half of the maximal activity seen. Turning to `CCOC(=O)CCN(SN(C)C(=O)Oc1cccc2c1OC(C)(C)C2)C(C)C`, the outcome in assay [1], in assay [7], in [8], in assay [14], in [17] and in [18] was inactive. Further, the result in assay [19] and in assay [20] was inactive. Further, the AC50 in [2] was 8.62 µM (active); in [3], 37.1 µM (active); in [4] it was 33.3 µM (active); in assay [5] it was 20 µM (active); in assay [6], 4.31 µM (active); in [9], 15.2 µM (active). Besides, the AC50 is 26 µM (active) in assay [10]; 31 µM (active) in assay [11]; 33.5 µM (active) in assay [12]; 29.9 µM (active) in [13]; 29.7 µM (active) in [15]; 28.7 µM (active) in [16].
Take `CC(C)=CC1C(C(=O)OCc2cccc(Oc3ccccc3)c2)C1(C)C` (stereo not given): the AC50 was 10.4 µM (active) in assay [1]; 9.79 µM (active) in assay [2]; 7.5 µM (active) in assay [6]; 20 µM (active) in [9]; 7.43 µM (active) in assay [10]; 12.4 µM (active) in [11]. In addition, the AC50 is 12.5 µM (active) in [12], 12.4 µM (active) in [15] and 12.5 µM (active) in [16]. The result in [3], in [4], in assay [5], in assay [7], in assay [8] and in assay [13] was inactive. The outcome in assay [14], in assay [17], in assay [18], in assay [19] and in assay [20] was inactive.
As to `O=C1C=CC(=O)c2ccccc21`, the AC50 is 34.1 µM (active) in [1]; 6.75 µM (active) in assay [2]; 1.55 µM (active) in assay [3]; 4.99 µM (active) in assay [4]; 3.84 µM (active) in [5]; 1.27 µM (active) in assay [6]. Besides, the AC50 in [9] is 0.905 µM (active); in [10] it was 1.17 µM (active); in assay [11], 1.63 µM (active); in [12], 2.41 µM (active); in assay [13], 1.68 µM (active); in assay [14], 1.98 µM (active). The AC50 is 1.2 µM (active) in assay [15]; 1.53 µM (active) in assay [16]; 2.71 µM (active) in [17]; 2.81 µM (active) in [18]; 2.04 µM (active) in [20]. Besides, the outcome in assay [7], in assay [8] and in [19] was inactive.
As to `CC(C)(C)c1cc([N+](=O)[O-])cc(C(C)(C)C)c1O`, the outcome in assay [1], in assay [2], in assay [3], in [5], in assay [6] and in [7] was inactive. Further, the result in [8], in assay [9], in [10], in assay [11], in assay [12] and in assay [13] was inactive. The result in assay [14], in assay [15], in assay [16], in assay [17], in [19] and in assay [20] was inactive. For the same compound, the figures for the half-maximal activity concentration (AC50) in assay [4] and in assay [18] were 11.8 µM (active) and 0.0652 µM (active), respectively.
